Nrf2 inh – Nrf2 qHTS screen for inhibitors; 360,000 tested, 2.1% active; Potency, µM (top dose mostly 46 µM), for inactives: at the highest dose activity change, negative = inhibition, usual class: inhibitors; A549 ARE-Fluc reporter, luciferase luminescence, 18-24 h; further: on the % scale 0 is the no-effect control and ±100 the full control effect; nearly all actives have a fitted effect of over 60% in size
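Cells were seeded and rested 2 h, then exposed to compounds for 18-24 h. CellTiter-Fluor was read first as a viability measure. BugLite was added 15 min before the final luminescent read of ARE-luciferase activity in A549 cells.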
ELG1 repair inh – qHTS screen for small molecules that inhibit ELG1-dependent DNA repair in human embryonic kidney (HEK293T) cells expressing luciferase-tagged ELG1 | HEK293T ELG1-luciferase reporter, luminescence, 16 h; DNA damage induced by 5-fluorouridine | Potency, µM (series often up to 46.1 µM), without a hit: at the highest dose activity change, negative = inhibition, most hits filed as inhibitors | 330,000 tested, 2.3% active; further: on the % scale 0 is the no-effect control and ±100 the full control effect; nearly all actives have a fitted effect of over 55% in size
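Reporter activity after DNA damage by 5-fluorouridine is monitored. Compound-treated cells incubate 16 hr at 37 °C, then ONE-Glo is added for 30 min before luminescence reading.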
A549 tox-1 – Nrf2 qHTS screen for inhibitors: counterscreen for cytotoxicity. A549 ARE-Fluc cells, CellTiter-Fluor viability, 18-24 h. Potency, µM (doses to about 46 µM), for inactives: at the highest dose activity change, negative = cytotoxicity, usual class: inhibitors. 390,000 tested, 0.16% active. AID 504648, 2011; further: on the % scale 0 is the no-effect control and ±100 the full control effect
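A549 ARE_Fluc cells in 5% FBS OPTI-MEM were exposed to compounds in concentration-response for 18-24 h at 37 deg C. Viability was read by CellTiter-Fluor fluorescence (Ex 405/Em 525) after 30 min, before the luciferase read.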
Nrf2 ARE act – qHTS of Nrf2 Activators; Potency, µM (top dose mostly 46.1 µM), for inactives: at the highest dose activation, usual class: activators; AREc32 ARE-luciferase reporter (MCF7-derived line), luminescence, 24 h; 410,000 tested, 0.31% active; further: % of control where 0% means no effect; nearly all actives have a fitted effect of over 65% in size
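Steps: seed AREc32_Fluc cells (1000/well, 5% FBS OPTI-MEM); incubate overnight at 37 deg C; add 23 nL compound; incubate 24 hr; add Steady-Glo; hold 30 min RT; read luminescence.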
FLuc enzyme inh – Nrf2 qHTS screen for inhibitors: Purified Fluc Biochemical Counterscreen for Hit Validation | AID 720522, 2013 | purified firefly luciferase, luminescence inhibition | Potency, µM (highest dose often 57.5 µM), inactives show top-dose activity change, negative = inhibition, most hits filed as inhibitors | 1,400 tested, 4% active | shares compounds with Nrf2 inh; further: on the % scale 0 is the no-effect control and ±100 the full control effect; nearly all actives have a fitted effect of over 65% in size
Target sequence (P08659 whole entry, looked up): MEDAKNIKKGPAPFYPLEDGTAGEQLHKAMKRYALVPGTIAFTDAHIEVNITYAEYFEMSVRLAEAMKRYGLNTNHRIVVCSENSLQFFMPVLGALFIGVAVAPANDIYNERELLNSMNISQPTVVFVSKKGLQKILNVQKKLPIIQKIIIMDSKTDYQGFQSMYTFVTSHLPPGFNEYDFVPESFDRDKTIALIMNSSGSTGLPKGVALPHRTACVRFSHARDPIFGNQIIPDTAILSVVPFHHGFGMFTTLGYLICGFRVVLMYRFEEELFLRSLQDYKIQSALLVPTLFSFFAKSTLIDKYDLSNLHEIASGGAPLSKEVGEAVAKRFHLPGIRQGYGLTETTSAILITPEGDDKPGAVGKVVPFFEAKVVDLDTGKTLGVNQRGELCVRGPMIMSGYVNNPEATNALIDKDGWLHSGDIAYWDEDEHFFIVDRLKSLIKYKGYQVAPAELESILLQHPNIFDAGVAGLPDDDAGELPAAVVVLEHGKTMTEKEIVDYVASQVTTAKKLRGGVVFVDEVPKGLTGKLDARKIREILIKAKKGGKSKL
A549 tox-2 – Nrf2 qHTS screen for inhibitors: A549 ARE-Fluc Cytotoxicity Counterscreen for Hit Validation | shares compounds with Nrf2 inh | A549 ARE-Fluc cells, cytotoxicity counterscreen | Potency, µM (series often up to 46.1 µM), for inactives: at the highest dose activity change, negative = cytotoxicity, actives largely listed as inhibitors | 1,400 tested, 2% active | AID 720523, 2013;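 further: cells exposed to compounds for 18 to 24 hours; on the % scale 0 is the no-effect control and ±100 the full control effect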
ARE-Fluc inh – Nrf2 qHTS screen for inhibitors: Nrf2 A549 ARE-Fluc Confirmation Assay for Hit Validation; shares compounds with Nrf2 inh; 1,400 tested, 74% active; A549 ARE-firefly luciferase reporter, luminescence; Potency, µM (series often up to 46.1 µM), inactives show at the highest dose activity change, negative = inhibition, hits mostly inhibitors; further: on the % scale 0 is the no-effect control and ±100 the full control effect; nearly all actives have a fitted effect of over 65% in size
Starred values were filed as active, the others as inactive; ? = inconclusive; . = not tested or not shown; [ ] = another dose, or the depositor's remark. Only some compounds are listed: those with a hit (about 3.7% of all), similar ones and a draw of the others. The call rests on the fitted dose curve; in most records, active means well fitted curve in the direction sought with a large enough effect; inconclusive means small, poorly fitted or top-dose-only effect, or another doubt; inactive means no such curve, though single readings can be large; an effect the other way counts as inactive or inconclusive. Potency means the concentration at half of the fitted maximal effect.

SMILES	Nrf2 inh	ELG1 repair inh	A549 tox-1	Nrf2 ARE act	FLuc enzyme inh	A549 tox-2	ARE-Fluc inh
CC(=O)c1cccc(NS(=O)(=O)c2ccc(NC(=O)N3CCCCC3)cc2)c1	8.2µM*	11%	-13%	0%	0%	-3%	15µM*
Cc1n(Cc2ccccc2)c2cc([N+](=O)[O-])ccc2[n+]1Cc1ccccc1	0%	-8%	3%	-1%	.	.	.
O=C(/C=C/c1ccc(F)cc1)Nc1nc2n(n1)C(c1ccc(Cl)cc1)C=C(c1ccccc1)N2 (configuration not stated)	21%	.	2%	15%	.	.	.
COc1cccc(N=c2oc3ccccc3cc2-c2nc3ccccc3[nH]2)c1	?	?	-2%	13%	.	.	.
O=C(CN1C(=O)C2C3c4ccccc4C(c4ccccc43)C2C1=O)Nc1cccc(C(=O)O)c1 (configuration not stated)	2%	1%	-1%	1%	.	.	.
CCOC(=O)c1cc(OC(=O)c2cc(OC)cc(OC)c2)n(-c2ccccc2)n1	-8%	.	0%	0%	.	.	.
CSc1cccc(NS(=O)(=O)c2ccc(C(C)=O)cc2)c1	4.6µM*	7.3µM*	1%	0%	5%	0%	.
CC1(c2ccc3ccccc3c2)NC(=O)N(CC(=O)N2CCC(C(N)=O)CC2)C1=O (configuration not stated)	-16%	0%	0%	1%	.	.	.
Cn1c(=O)c2c(nc(SCC(=O)Nc3ccc(OC(F)(F)F)cc3)n2Cc2cccc(C(F)(F)F)c2)n(C)c1=O	7.3µM*	.	?	0%	2%	?	15µM*
CCOC(=O)c1[nH]c2ccc(F)cc2c1NC(=O)CN1CCN(C/C=C/c2ccccc2)CC1	?	?	?	9%	.	.	.
COc1ccc2c(c1)CC/C(=C\c1ccc(C)o1)C2=O	19%	?	6%	?	.	.	.
Cc1c(CCO)c(=O)n(-c2ccccc2)n1S(=O)(=O)c1ccc(Cl)cc1	-13%	6%	-7%	0%	.	.	.
Cn1c(SCc2ccc(F)cc2)nc2ccc(C(=O)NCc3ccccc3)cc21	?	.	-26%	5%	.	.	.
Cc1csc2c(NC3CCN(Cc4ccccc4)CC3)ncnc12	?	-12%	-2%	0%	.	.	.
COc1ccc(-c2[nH]c3ccccc3c2SCCNC(=O)c2cc(OC)c(OC)c(OC)c2)cc1	-16%[9.27 µM]	.	-10%	5%	.	.	.
CCc1ccc(NC(=O)c2ccc(CN3CC(=O)N4CCCCC4C3=O)cc2)cc1 (configuration not stated)	3%	.	6%	5%	.	.	.
Cc1cc(C(C)(C)C)cc(C)c1C[n+]1ccc2ccccc2c1	3.7µM*	?	-18%	-1%	3%	-5%	2.3µM*
Cc1ccc2[nH]cc(/C=C/c3cc[n+](C)cc3)c2c1	1.8µM*	?	-42%	11%	0%	-30%	1.3µM*
Cc1cc(C)c(NS(=O)(=O)c2ccc3c(c2)NC(=O)C(C)C(=O)N3)c(C)c1 (configuration not stated)	-18%	-2%	-7%	0%	.	.	.
COc1ccccc1NS(=O)(=O)c1cccc(C(=O)NC2CCN(Cc3ccccc3)CC2)c1	2.3µM*	-2%	?	2%	-1%	-20%	?
CC1CCN(S(=O)(=O)c2ccc3c(c2)c(=O)c(C(=O)NCc2ccc(Cl)cc2)cn3C)CC1	9%	.	7%	0%	.	.	.
Cc1c(Cl)cccc1NC(=O)Cn1c(=O)cc(C)c2c(C)nn(-c3cccc(F)c3)c21	?	.	2%	0%	.	.	.
CCCCCCCn1c2c(c(=N)c3c1CCC3)CCCC2	0.52µM*	?	?	9%	2%	-27%	1.8µM*
Cn1c(=O)c2c(nc(CN3CCc4ccccc4C3)n2Cc2ccc(Cl)cc2)n(C)c1=O	-27%	26%	9%	-1%	.	.	.
C(=C\c1ccnc2ccccc12)/c1cc2c3c(c1)CCCN3CCC2	.	.	.	.	-25%	-16%	7.3µM*
SMILES	Nrf2 inh	ELG1 repair inh	A549 tox-1	Nrf2 ARE act	FLuc enzyme inh	A549 tox-2	ARE-Fluc inh
COc1ccc2c(c1)CCc1c(C(=O)Nc3c(C)nn(Cc4ccc(Cl)c(Cl)c4)c3C)noc1-2	4.6µM*	.	-6%	-1%	0%	-9%	9.2µM*
COc1cc(S(=O)(=O)NCc2ccncc2)ccc1Br	3.3µM*	?	-16%	-1%	-2%	-2%	3.7µM*
O=C(CSC1=NCCS1)Nc1ccnc2ccccc12	5.2µM*	?	-15%	11%	-2%	-11%	7.3µM*
CCC1CCCCN1C(=O)c1cc(COc2ccc3ncccc3c2)on1 (configuration not stated)	2.1µM*	?	?	3%	0%	-7%	.
CCCCn1c2c(c(=N)c3c1CCC3)CCC2	2.6µM*	1.6µM*	-14%	-1%	-1%	-11%	6.5µM*
Cn1nnc2cc(C(=O)N3CCN(c4ccccn4)CC3)ccc21	-9%	9%	6%	-1%	.	.	.
COc1cc(C2CC(=O)c3c([nH]c(C(=O)OC4CCCC4)c3C)C2)cc(OC)c1OC (configuration not stated)	5.8µM*	.	?	-2%	-15%	?	12µM*
CCC(C)C(NC(=O)CCC(=O)OCC(=O)[C@@]1(O)CCC2[C@@H]3CCC4=CC(=O)C=C[C@]4(C)C3[C@@H](O)C[C@@]21C)C(=O)O (some centres not stated)	0.18µM*	-11%	4%	0%	3%	-4%	0.21µM*
CCc1c(C)sc2c1CCN(C(=O)Nc1ccc(F)c(Cl)c1)C2c1ccc(F)cc1 (configuration not stated)	.	.	?	0%	.	.	.
Cc1c(C(=O)Nc2ccc3c(c2)OCCO3)sc2nc(-c3ccccc3)cn12	6.5µM*	13µM*	?	-1%	?	-19%	21µM*
COc1ccc(/C=N/NS(=O)(=O)c2ccccc2)cc1OC(=O)c1ccc(C)cc1	9.2µM*	2%	-9%	-3%	1%	-1%	7.3µM*
CCC(Sc1ncnc2sc3c(c12)CCCC3)C(=O)OCC(C)C (configuration not stated)	14%	.	-6%	-1%	.	.	.
CCn1c(Oc2ccc(F)cc2F)nc2c1c(=O)n(C)c(=O)n2C	?	.	-18%	-2%	.	.	.
Cc1ccc(NS(=O)(=O)c2ccc3c(c2)CCC(=O)N3)cc1F	-13%	.	1%	.	.	.	.
CCOC(=O)N1CCN(c2nc(-c3ccccc3)c3ccccc3n2)CC1	-25%	-9%	2%	0%	.	.	.
CCCCCCCCC1CC(C(=O)Nc2ccccc2)C(=O)O1 (configuration not stated)	?	.	?	4%	.	.	.
Cc1ccc(S(=O)(=O)N2C[C@H]3C(=O)C[C@@H](c4ccccc4)N(S(=O)(=O)c4ccccc4C)[C@H]3C[C@H]2c2ccccc2)cc1	.	.	.	0%	.	.	.
